According to PubChem BioAssay (NCI):
About 79,000 compounds went through this panel and 15% of them were active in at least one assay; those are over-represented in the sample as a whole. Cut-off read from the data, not from the text of the source: active = growth inhibition above about 70%; inactive = the rest.

What was measured:
[1] = NCI Yeast Anticancer Drug Screen. Data for the rad50 strain (AID 155);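 note: 0% = growth of vehicle-only cultures of the same strain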; conditions: S. cerevisiae rad50 strain growth inhibition; at 50.0 µM; active compounds read high
Method in brief: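 Growth of the mutant yeast was measured after compound exposure and referenced to vehicle-treated cultures.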

[2] = NCI Yeast Anticancer Drug Screen. Data for the mec2-1 strain (AID 157); conditions: S. cerevisiae mec2-1 strain, at 50.0 µM, active compounds read high
Method in brief: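 mec2-1 yeast strain, carrying an alteration in DNA damage repair or cell cycle control, was exposed to compounds; growth inhibition was measured relative to vehicle-treated controls.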

[3] = NCI Yeast Anticancer Drug Screen. Data for the sgs1 mgt1 strain (AID 161);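 note: 0% = growth of cultures given vehicle only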; conditions: S. cerevisiae sgs1 mgt1 strain, at 50.0 µM, active compounds read high
Method in brief: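 Yeast cells carrying a defined DNA-repair defect were exposed to test compounds. Growth inhibition was measured relative to vehicle-treated controls.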

[4] = NCI Yeast Anticancer Drug Screen. Data for the cln2 rad14 strain (AID 165);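 note: 0% = growth equal to vehicle treated cultures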; conditions: S. cerevisiae cln2 rad14 strain, at 50.0 µM, active compounds read high
Method in brief: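 Yeast carrying cln2 and rad14 alterations (cell cycle control and DNA damage repair) were exposed to compounds. Growth inhibition was measured against vehicle-treated controls.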

[5] = NCI Yeast Anticancer Drug Screen. Data for the bub3 strain (AID 167); conditions: S. cerevisiae bub3 mutant strain, at 50.0 µM, active compounds read high
Method in brief: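 Whole-cell yeast assay. The mutant strain was incubated with compounds, and growth inhibition was determined by comparison with vehicle-treated cells.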

[6] = NCI Yeast Anticancer Drug Screen. Data for the mlh1 rad18 strain (AID 175); conditions: S. cerevisiae mlh1 rad18 strain growth inhibition; at 50.0 µM; active compounds read high
Method in brief: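 Growth inhibition of the yeast strain was measured after compound exposure and expressed relative to vehicle-treated controls. The strain carries defined defects in DNA damage repair.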

Measured: growth inhibition

CC(=O)OC12CC(C)C3(O)C4C=C(C)C(=O)[C@@]4(O)CC(CO)=C[C@H]3C1C2(C)C (stereo partly specified)
inactive: [1] -4.3% | [2] -6.15% | [3] 9.95% | [4] 5.35% | [5] 6.8% | [6] 2.05%

CCOC(=O)c1[nH]n(-c2ccccc2)c(=O)c1C=NC(C)=S
inactive: [1] -32.2% | [2] -25.6% | [3] -16.6% | [4] 7.1% | [5] -12% | [6] -18.9%

O=[N+]([O-])c1cccc(Cc2nncc3ccccc23)c1
inactive: [1] 4.15% | [2] 35.9% | [3] 17.6% | [4] 0.05% | [5] 44.5% | [6] 17.7%

COC(=O)Nc1cn2nc(C)sc2n1
inactive: [1] -17.4% | [2] 11.4% | [3] -10.1% | [4] -16.1% | [5] 2.6% | [6] -6.95%

CCOC(=O)N1CCNCCN(C(=O)OCC)CCNCC1
inactive: [1] -3.95% | [2] 2.3% | [3] -4.3% | [4] 0.7% | [5] -4.5% | [6] 24.1%

Cc1ccc(C2(O)c3ccccc3N=NN2C)cc1 (stereo unspecified)
inactive: [1] 2.6% | [2] 0.5% | [3] 4% | [4] -16.8% | [5] 14% | [6] 9.75%

N#CCc1c(-c2ccccn2)[nH]c2ccccc12
inactive: [1] 9.25% | [2] 1.35% | [3] -3% | [4] 18.8% | [5] -11.2% | [6] 12%

Cc1cn(C2CCN(CC3COC(C)(C)O3)O2)c(=O)[nH]c1=O (stereo unspecified)
inactive: [1] -13.5% | [2] -11.9% | [3] -26.3% | [4] -24.9% | [5] -5.35% | [6] -19.6%

Cc1cc(C(=O)O)c(C#N)c(=O)n1C
inactive: [1] -1.55% | [2] 5.3% | [3] -12.6% | [4] -13.6% | [5] -12% | [6] 8.55%

C/C(=N\O)c1cccc[n+]1Cc1ccccc1
inactive: [1] 12.2% | [2] 12.7% | [3] -15.8% | [4] -21.6% | [5] 17.8% | [6] -3.6%

O=[N+]([O-])c1ccc(NC(CO)C(O)C(O)C(O)CO)c([N+](=O)[O-])c1 (stereo unspecified)
inactive: [1] 12.3% | [2] -4.85% | [3] -0.85% | [4] -6.45% | [5] 3.2% | [6] -7.4%

C/C(=N/NC(N)=O)c1ccccc1Cl
inactive: [1] -3.75% | [2] 3.5% | [3] -14.9% | [4] -20.4% | [5] -6.7% | [6] 12.8%

O=C1c2cc(Cl)ccc2-n2c(noc2=O)C2CSCN12 (stereo unspecified)
inactive: [1] -8% | [2] -10.3% | [3] -21% | [4] 8.85% | [5] -18.3% | [6] 11.6%

Cc1cnc2[nH]c(-c3cccc4ccccc34)cc(=O)c2c1
inactive: [1] 13.2% | [2] 7% | [3] 16.1% | [4] -6.6% | [5] 14.9% | [6] -21.6%

O=C(NC(CSC(=O)c1ccccc1)C(=O)O)c1ccccc1 (stereo unspecified)
inactive: [1] 3.2% | [2] -8.5% | [3] -2.6% | [4] -22.1% | [5] 6.8% | [6] 7.45%

O=C(NC1CCC(CC2CCCCC2)CC1)c1ccccc1 (stereo unspecified)
inactive: [1] -14.7% | [2] 0.7% | [3] -7.65% | [4] 21.2% | [5] 10.8% | [6] 19.2%

CCCCCC(CN(C)C)C(=O)CC(SCC)c1ccccc1 (stereo unspecified)
inactive: [1] 27.7% | [2] 20.4% | [3] 8.85% | [4] 1.05% | [5] 18.6% | [6] 16.8%

CCCC(=O)N[C@H]1C[C@H]2CC[C@@]1(C)C2(C)C
inactive: [1] -31.6% | [2] -27.4% | [3] -15.1% | [4] 11.2% | [5] 10.3% | [6] -1.75%

Cc1ccc(NC(N)=O)cc1
inactive: [1] -33.5% | [2] -43.9% | [3] -24.1% | [4] 10.7% | [5] -1.05% | [6] -5.9%

O=S(=O)(O)C1CC2C(c3ccccc31)N1ON2O1 (stereo unspecified)
inactive: [1] 54.8% | [2] -2.05% | [3] 10.3% | [4] 3.75% | [5] -14.7% | [6] -0.95%

O=C(O)C(CNCc1ccccc1)(c1ccccc1)c1ccccc1
inactive: [1] 5.55% | [2] -9.25% | [3] 10.3% | [4] 4.9% | [5] 1.3% | [6] 12.7%
